Data: PubChem BioAssay (NCATS)
“And” between values parts separate entries of the source, which are not always exact repeats. Equal values may be shown once. Records with an inconclusive call do not appear. A call without a number means that no potency is given here. A number with no mark means an inactive call. The source made the active and inactive calls. Unless noted, calls come from the whole dose curve; as a rule, active = well fitted curve in the direction sought with a large enough effect; inconclusive = small, poorly fitted or top-dose-only effect, or another doubt; inactive = no such curve, though single readings can be large; an effect the other way counts as inactive or inconclusive.

Assays:
[1] = Primary qHTS for small molecule stabilizers of the endoplasmic reticulum resident proteome: Secreted ER Calcium Modulated Protein (SERCaMP) assay (AID 1508630)
Method in brief: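 GLuc-SERCaMP-expressing SH-SY5Y cells, pretreated 16 h with compound, are challenged with thapsigargin to empty ER calcium stores; after 4 h, coelenterazine is added directly to the medium and luminescence is imaged.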

[2] = A High-Content qHTS Against Drug Library for the Identification of Small Molecules that Inhibit DYT1 Early Onset Primary Dystonia-Associated Cell Pathology (AID 1645839; calls by dose curve; note: potency is the fitted concentration of half-maximal effect)
Method in brief: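 In this high-content image screen, delE TorsinA mislocalization in inducible Flp-In 293 cells is scored as %pathology, with cell count serving as the counterscreen. Compound exposure lasts 48 h under tetracycline induction in reduced-serum medium.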

[3] = biological target: Cytochrome P450 2C9 (Homo sapiens) (UniProt P11712); assay: Cytochrome P450 family 2 subfamily C member 9 (CYP2C9) small molecule antagonists: luciferase biochemical (cell-free) qHTS assay (AID 1645842; active = well fitted curve in the direction sought with a large enough effect in the repeat runs; an effect the other way counts as inactive or inconclusive; note: nearly all actives have a fitted effect of over 55% in size; note: potency is the fitted concentration of half-maximal effect)
Method in brief: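 Luminescence, after 20 min with luciferin detection reagent, reflected CYP2C9 turnover during a 1 h NADPH-driven reaction at 37C. Enzyme-substrate mix contained 0.4% bovine serum albumin and was preincubated with compound 10 min at room temperature.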

[4] = Primary qHTS for inhibitors of nuclear receptor binding SET domain protein 2 (NSD2) in an isogenic RCH-ACV NSD2 p.E1099K mutant (9B) (AID 1645876); note: nearly all actives have a fitted effect of over 70% in size; note: potency is the fitted concentration of half-maximal effect
[5] = biological target: Cytochrome P450 2D6 (Homo sapiens) (UniProt P10635); assay: Cytochrome P450 family 2 subfamily D member 6 (CYP2D6) small molecule antagonists: luciferase biochemical (cell-free) qHTS assay (AID 1645840; active = well fitted curve in the direction sought with a large enough effect in the repeat runs; an effect the other way counts as inactive or inconclusive; note: nearly all actives have a fitted effect of over 55% in size; note: potency is the fitted concentration of half-maximal effect)
Method in brief: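 P450-Glo luminescent screen: recombinant CYP2D6 enzyme–proluciferin substrate mix preincubated with compound 10 min at room temperature, then NADPH regeneration added for 1 h at room temperature. Detection reagent added for 20 min; luciferin light read as relative luminescence units.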

Papain (Carica papaya) = Papain (Carica papaya) (UniProt P00784); assay: Primary qHTS assay for inhibitors of the protease papain (AID 1645873);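 note: papain turnover of Z-FR-AMC read as the AMC fluorescence gain over 10 min; series mostly up to about 50 µM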
Papain (Carica papaya), sequence (P00784 whole entry, looked up): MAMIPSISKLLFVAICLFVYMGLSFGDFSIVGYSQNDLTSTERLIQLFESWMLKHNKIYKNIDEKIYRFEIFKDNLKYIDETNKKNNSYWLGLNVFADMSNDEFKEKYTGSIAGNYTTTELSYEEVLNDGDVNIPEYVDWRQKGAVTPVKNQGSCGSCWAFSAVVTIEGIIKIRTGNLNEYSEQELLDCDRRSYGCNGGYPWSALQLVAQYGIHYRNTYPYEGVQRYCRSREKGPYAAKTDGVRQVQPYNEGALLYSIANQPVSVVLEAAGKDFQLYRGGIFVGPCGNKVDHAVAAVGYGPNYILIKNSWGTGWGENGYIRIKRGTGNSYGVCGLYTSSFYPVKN

Cytochrome P450 2D6 (Homo sapiens), sequence (P10635 whole entry, looked up): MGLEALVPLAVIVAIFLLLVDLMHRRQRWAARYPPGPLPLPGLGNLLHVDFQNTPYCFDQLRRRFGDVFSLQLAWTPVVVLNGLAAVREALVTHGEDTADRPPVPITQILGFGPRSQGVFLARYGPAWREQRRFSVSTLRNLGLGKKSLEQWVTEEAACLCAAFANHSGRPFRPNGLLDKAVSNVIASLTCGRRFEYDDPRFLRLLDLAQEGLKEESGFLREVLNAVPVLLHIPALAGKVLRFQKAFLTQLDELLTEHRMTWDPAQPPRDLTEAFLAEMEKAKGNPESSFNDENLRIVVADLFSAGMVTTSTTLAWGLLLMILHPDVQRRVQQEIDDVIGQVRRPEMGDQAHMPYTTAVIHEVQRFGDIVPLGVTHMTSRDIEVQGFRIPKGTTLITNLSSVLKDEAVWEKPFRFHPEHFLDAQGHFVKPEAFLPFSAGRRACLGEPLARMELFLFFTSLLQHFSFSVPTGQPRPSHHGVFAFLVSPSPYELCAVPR
Cytochrome P450 2C9 (Homo sapiens), sequence (P11712 whole entry, looked up): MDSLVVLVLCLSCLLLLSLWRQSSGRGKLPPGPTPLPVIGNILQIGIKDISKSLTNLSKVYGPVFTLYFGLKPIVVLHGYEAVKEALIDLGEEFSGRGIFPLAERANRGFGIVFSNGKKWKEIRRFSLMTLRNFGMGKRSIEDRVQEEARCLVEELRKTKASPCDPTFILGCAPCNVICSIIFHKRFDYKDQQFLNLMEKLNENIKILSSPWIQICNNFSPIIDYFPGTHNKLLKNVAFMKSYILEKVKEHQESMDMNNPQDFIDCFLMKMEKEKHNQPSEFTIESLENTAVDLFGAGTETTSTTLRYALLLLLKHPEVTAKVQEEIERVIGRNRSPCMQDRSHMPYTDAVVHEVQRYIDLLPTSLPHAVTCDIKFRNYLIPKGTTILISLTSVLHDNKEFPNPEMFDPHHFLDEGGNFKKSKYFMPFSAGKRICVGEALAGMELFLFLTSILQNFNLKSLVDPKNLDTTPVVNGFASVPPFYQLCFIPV

| SMILES | Potency [1] | Potency [2] | Potency [3] | Potency [4] | Potency [5] | Potency (Papain (Carica papaya)) |
| --- | --- | --- | --- | --- | --- | --- |
| NC(=O)NC(=O)Cc1ccccc1 | inactive | inactive | inactive | inactive |  |  |
| CCC(=O)c1ccc(O)cc1 | inactive | inactive | inactive | inactive | inactive |  |
| COc1ccc(S(=O)(=O)Nc2nnc(CC(C)C)s2)cc1 | inactive | inactive | 21.9 µM (active) | inactive |  |  |
| CCN(CC)CCNC(C(=O)OCCC(C)C)c1ccccc1 (configuration not stated) | inactive | inactive | inactive | inactive | 776 nM (active) |  |
| COCCOC(=O)C1=C(C)NC(C)=C(C(=O)OC/C=C/c2ccccc2)C1c1cccc([N+](=O)[O-])c1 (configuration not stated) | inactive | 11.2 µM (active) | 0.0617 µM (active) | 15 µM (active) |  | inactive |
| Cc1ccc2nc(N)[nH]c(=O)c2c1Sc1ccncc1 | inactive | inactive |  | 2.3 µM (active) | 7.76 µM (active) and 10.7 µM (active) |  |
| CC1=C(CC(=O)O)c2cc(F)ccc2/C1=C\c1ccc(S(C)(=O)=O)cc1 | inactive | inactive |  |  | inactive | inactive |
| CN(C)CC[C@@H](c1ccc(Cl)cc1)c1ccccn1 | inactive | inactive | inactive | inactive |  | inactive |
| CCCCC(CC)COC(=O)c1ccccc1O (configuration not stated) | inactive | inactive | inactive | inactive |  |  |
| Cc1ccc(C(C)C)cc2c(C)ccc1-2 | inactive | inactive | inactive | inactive |  |  |
| CCCCOc1cc(C(=O)OCCN(CC)CC)ccc1N | inactive | inactive | inactive | inactive |  |  |
| N[C@H]1C(O)O[C@H](CO)[C@@H](O)[C@@H]1O (some centres not stated) | inactive | inactive | inactive | inactive | inactive |  |
| O=C1NC(=O)[C@@]2(CCOc3ccc(F)cc32)N1 | inactive | inactive | inactive | inactive |  | inactive |
| O=C(O)Cc1sc(-c2ccccc2)nc1-c1ccc(Cl)cc1 | inactive | inactive | 4.9 µM (active) | inactive |  |  |
| Nc1ccc(S(=O)(=O)NC(=O)c2ccccc2)cc1 | inactive | inactive |  | inactive | inactive |  |
| CC(=O)Nc1ccc(/C=N/NC(N)=S)cc1 | inactive | inactive |  | 21.1 µM (active) | inactive |  |
| NC(CSCC(=O)O)C(=O)O (configuration not stated) | inactive | inactive | inactive |  |  |  |
| O=C1O[C@H](CO)[C@@H](O)[C@H](O)[C@H]1O | inactive | inactive | inactive | inactive |  |  |
